{"source": "PubChem BioAssay AID504381", "about": "(The Scripps Research Institute Molecular Screening Center, 2011)", "system": "Sigma receptor 2", "assay": "radioligand displacement at receptors and transporters – biochemical, PDSP panel, Set 2, late-stage follow-up (AID 504381)", "details": "PDSP radioligand binding panel, at 10 µM, hits give high values", "note": "Values without a mark were called inactive. The rule behind the calls is not given here."}
{"molecule": "CC(=O)c1ccc2c(c1)Nc1ccccc1S2", "values": [{"measurement": "inhibition", "value": -12.2, "unit": "%"}]}
